# Results reported in the supplement of paper PMC10849652.
# The full data set covers some 8,800 targets. This sample favours those with a hit. About 0.5% of all pairs of compound and target were hits. A number with no mark means an inactive call.
# Legend:
# Assay in all cases: log2 fold change, soluble protein after heating vs DMSO (PISA); higher = thermal stabilisation; K562 lysate, 10 uM; active = over 0.2 and 3.5 SD of the protein, either way, in both replicates (recomputed)
# alvocidib = compound: CN1CC[C@H](c2c(O)cc(O)c3c(=O)cc(-c4ccccc4Cl)oc23)[C@H](O)C1 [alvocidib]
# Method in brief: (§1)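 Dounce homogenisation of K562 pellets in PBS pH 7.4 with 1 mM MgCl2 produced a crude extract, used at 1 mg/mL protein. Exposure to 10 μM compound lasted 30 min, and aliquots were then heated for 3 min across 48°C-58°C, pooled and brought to 0.5% NP-40 at 4°C. The supernatant after 21,000xg for 90 min was quantified by TMTpro 16plex LC-MS/MS with channel sums equalised. Duplicate values are given as log-two fold change in thermal stability relative to solvent controls.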
# Tubastatin A = compound: CN1CCc2c(c3ccccc3n2Cc2ccc(C(=O)NO)cc2)C1 [Tubastatin A]
# Method in brief: as §1
# [1] = compound: CNC(=O)C1=CC=CC=C1NC2=NC(=NC=C2Cl)NC3=C(C=C(C=C3)N4CCOCC4)OC
# Method in brief: as §1
# defactinib = compound: CNC(=O)c1ccc(Nc2ncc(C(F)(F)F)c(NCc3nccnc3N(C)S(C)(=O)=O)n2)cc1 [defactinib]
# Method in brief: as §1
# [2] = compound: CNc1nc(-c2ccc3c(N)n[nH]c3c2)cc(N2C[C@@H](C(=O)NC3CCCCC3)CC[C@H]2C)n1
# Method in brief: as §1
# encorafenib = compound: COC(=O)N[C@@H](C)CNc1nccc(-c2cn(C(C)C)nc2-c2cc(Cl)cc(NS(C)(=O)=O)c2F)n1 [encorafenib]
# Method in brief: as §1
# [3] = compound: COC(=O)[C@H](CCSC)NC(=O)C1=C(C=C(C=C1)NC[C@H](CS)N)C2=CC=CC=C2
# Method in brief: as §1
# alisertib = compound: COc1cc(Nc2ncc3c(n2)-c2ccc(Cl)cc2C(c2c(F)cccc2OC)=NC3)ccc1C(=O)O [alisertib]
# Method in brief: as §1
# [4] = compound: COc1cc2nc(-c3cc(F)ccc3O)nc(N[C@@H]3CNC[C@H]3C(C)(C)O)c2cc1OC
# Method in brief: as §1
# gefitinib = compound: COc1cc2ncnc(Nc3ccc(F)c(Cl)c3)c2cc1OCCCN1CCOCC1 [gefitinib]
# Method in brief: as §1
# lapatinib = compound: CS(=O)(=O)CCNCc1ccc(-c2ccc3ncnc(Nc4ccc(OCc5cccc(F)c5)c(Cl)c4)c3c2)o1 [lapatinib]
# Method in brief: as §1
# pictilisib = compound: CS(=O)(=O)N1CCN(Cc2cc3nc(-c4cccc5[nH]ncc45)nc(N4CCOCC4)c3s2)CC1 [pictilisib]
# Method in brief: as §1
# crizotinib = compound: C[C@@H](Oc1cc(-c2cnn(C3CCNCC3)c2)cnc1N)c1c(Cl)ccc(F)c1Cl [crizotinib]
# Method in brief: as §1
# [5] = compound: C[C@H](C1=CC=C(C=C1)C(=O)NC2=C3C=CNC3=NC=C2)N
# Method in brief: as §1
# duvelisib = compound: C[C@H](Nc1ncnc2nc[nH]c12)c1cc2cccc(Cl)c2c(=O)n1-c1ccccc1 [duvelisib]
# Method in brief: as §1
# gandotinib = compound: Cc1cc(Nc2cc(CN3CCOCC3)c3nc(C)c(Cc4ccc(Cl)cc4F)n3n2)n[nH]1 [gandotinib]
# Method in brief: as §1
# tozasertib = compound: Cc1cc(Nc2cc(N3CCN(C)CC3)nc(Sc3ccc(NC(=O)C4CC4)cc3)n2)n[nH]1 [tozasertib]
# Method in brief: as §1
# doramapimod = compound: Cc1ccc(-n2nc(C(C)(C)C)cc2NC(=O)Nc2ccc(OCCN3CCOCC3)c3ccccc23)cc1 [doramapimod]
# Method in brief: as §1
# bafetinib = compound: Cc1ccc(NC(=O)c2ccc(CN3CC[C@H](N(C)C)C3)c(C(F)(F)F)c2)cc1Nc1nccc(-c2cncnc2)n1 [bafetinib]
# Method in brief: as §1
# [6] = compound: Cc1cccc(CC(=O)N2CCc3c2ccc(-c2cn(C)c4ncnc(N)c24)c3F)n1
# Method in brief: as §1
# UniProt O94913, sequence (O94913 whole entry, looked up): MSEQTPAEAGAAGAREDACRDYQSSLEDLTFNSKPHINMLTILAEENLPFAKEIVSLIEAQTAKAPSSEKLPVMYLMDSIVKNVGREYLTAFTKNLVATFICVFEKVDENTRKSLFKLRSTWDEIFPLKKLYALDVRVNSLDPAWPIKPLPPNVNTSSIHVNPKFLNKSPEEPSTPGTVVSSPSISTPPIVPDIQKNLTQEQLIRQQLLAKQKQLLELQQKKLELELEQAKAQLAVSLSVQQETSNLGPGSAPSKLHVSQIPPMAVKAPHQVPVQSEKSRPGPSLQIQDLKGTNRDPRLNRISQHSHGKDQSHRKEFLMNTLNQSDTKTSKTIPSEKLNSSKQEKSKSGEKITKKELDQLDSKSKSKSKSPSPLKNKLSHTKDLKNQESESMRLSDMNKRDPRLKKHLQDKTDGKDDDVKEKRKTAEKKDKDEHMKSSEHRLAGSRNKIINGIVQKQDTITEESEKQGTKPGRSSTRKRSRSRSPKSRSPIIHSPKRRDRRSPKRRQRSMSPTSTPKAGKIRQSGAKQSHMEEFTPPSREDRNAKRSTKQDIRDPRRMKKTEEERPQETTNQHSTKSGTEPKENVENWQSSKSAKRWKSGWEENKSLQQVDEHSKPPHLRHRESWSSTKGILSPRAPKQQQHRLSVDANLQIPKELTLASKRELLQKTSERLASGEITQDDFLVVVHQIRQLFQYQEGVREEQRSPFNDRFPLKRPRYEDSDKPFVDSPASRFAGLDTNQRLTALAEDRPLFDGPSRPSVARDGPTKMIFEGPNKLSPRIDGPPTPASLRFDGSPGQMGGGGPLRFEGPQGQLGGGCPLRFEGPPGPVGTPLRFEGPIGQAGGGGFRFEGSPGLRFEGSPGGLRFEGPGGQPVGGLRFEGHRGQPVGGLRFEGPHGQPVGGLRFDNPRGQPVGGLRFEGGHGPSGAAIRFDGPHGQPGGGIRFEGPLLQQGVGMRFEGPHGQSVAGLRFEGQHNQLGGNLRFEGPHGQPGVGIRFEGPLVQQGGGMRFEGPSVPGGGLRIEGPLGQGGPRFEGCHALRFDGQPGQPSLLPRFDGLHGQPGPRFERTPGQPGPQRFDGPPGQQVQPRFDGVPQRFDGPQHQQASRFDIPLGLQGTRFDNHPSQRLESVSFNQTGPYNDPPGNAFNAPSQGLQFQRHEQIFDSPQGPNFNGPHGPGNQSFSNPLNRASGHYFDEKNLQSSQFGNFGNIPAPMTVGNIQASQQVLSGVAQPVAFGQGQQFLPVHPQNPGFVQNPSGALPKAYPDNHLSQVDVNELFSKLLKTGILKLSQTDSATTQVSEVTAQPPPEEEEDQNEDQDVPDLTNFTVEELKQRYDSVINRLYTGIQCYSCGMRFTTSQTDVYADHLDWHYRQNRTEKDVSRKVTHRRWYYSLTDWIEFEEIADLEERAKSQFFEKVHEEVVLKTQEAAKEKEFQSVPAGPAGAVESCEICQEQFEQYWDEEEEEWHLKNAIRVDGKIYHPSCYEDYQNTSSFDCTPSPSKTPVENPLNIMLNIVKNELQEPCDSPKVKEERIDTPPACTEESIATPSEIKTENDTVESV
# UniProt P29350, sequence (P29350 whole entry, looked up): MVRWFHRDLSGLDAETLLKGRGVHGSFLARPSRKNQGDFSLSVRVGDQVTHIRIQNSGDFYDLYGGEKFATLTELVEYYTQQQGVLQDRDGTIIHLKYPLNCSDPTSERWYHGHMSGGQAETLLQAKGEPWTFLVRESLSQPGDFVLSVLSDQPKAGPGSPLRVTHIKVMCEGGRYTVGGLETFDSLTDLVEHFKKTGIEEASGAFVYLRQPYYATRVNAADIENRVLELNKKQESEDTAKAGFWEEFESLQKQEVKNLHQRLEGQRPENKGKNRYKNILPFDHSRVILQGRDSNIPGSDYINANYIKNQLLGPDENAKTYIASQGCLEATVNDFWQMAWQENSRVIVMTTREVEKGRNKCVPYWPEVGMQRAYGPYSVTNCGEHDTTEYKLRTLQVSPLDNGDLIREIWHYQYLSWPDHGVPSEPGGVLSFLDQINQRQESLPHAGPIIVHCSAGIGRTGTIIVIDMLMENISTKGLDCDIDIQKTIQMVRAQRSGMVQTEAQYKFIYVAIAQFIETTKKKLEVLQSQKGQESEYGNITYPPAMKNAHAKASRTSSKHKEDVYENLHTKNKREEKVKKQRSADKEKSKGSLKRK
# UniProt Q9H4Z3, sequence (Q9H4Z3 whole entry, looked up): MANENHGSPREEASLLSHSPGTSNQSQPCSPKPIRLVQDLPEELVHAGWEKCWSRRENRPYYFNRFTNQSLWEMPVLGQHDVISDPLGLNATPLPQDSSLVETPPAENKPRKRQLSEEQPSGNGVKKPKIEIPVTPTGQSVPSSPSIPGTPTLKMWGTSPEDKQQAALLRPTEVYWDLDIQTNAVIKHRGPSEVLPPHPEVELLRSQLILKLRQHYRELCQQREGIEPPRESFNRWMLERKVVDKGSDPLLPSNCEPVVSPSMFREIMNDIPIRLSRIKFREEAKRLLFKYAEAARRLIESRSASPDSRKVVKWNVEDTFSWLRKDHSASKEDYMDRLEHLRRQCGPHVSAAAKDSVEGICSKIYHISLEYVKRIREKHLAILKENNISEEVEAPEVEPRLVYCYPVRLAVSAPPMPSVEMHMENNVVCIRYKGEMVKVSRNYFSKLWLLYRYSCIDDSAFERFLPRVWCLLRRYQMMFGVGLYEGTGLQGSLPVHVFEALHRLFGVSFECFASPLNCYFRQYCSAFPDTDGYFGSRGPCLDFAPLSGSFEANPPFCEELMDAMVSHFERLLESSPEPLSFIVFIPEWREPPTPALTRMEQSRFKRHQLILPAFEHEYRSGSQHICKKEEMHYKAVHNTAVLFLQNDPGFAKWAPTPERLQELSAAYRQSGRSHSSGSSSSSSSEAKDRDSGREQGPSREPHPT
# UniProt Q9BZL6, sequence (Q9BZL6 whole entry, looked up): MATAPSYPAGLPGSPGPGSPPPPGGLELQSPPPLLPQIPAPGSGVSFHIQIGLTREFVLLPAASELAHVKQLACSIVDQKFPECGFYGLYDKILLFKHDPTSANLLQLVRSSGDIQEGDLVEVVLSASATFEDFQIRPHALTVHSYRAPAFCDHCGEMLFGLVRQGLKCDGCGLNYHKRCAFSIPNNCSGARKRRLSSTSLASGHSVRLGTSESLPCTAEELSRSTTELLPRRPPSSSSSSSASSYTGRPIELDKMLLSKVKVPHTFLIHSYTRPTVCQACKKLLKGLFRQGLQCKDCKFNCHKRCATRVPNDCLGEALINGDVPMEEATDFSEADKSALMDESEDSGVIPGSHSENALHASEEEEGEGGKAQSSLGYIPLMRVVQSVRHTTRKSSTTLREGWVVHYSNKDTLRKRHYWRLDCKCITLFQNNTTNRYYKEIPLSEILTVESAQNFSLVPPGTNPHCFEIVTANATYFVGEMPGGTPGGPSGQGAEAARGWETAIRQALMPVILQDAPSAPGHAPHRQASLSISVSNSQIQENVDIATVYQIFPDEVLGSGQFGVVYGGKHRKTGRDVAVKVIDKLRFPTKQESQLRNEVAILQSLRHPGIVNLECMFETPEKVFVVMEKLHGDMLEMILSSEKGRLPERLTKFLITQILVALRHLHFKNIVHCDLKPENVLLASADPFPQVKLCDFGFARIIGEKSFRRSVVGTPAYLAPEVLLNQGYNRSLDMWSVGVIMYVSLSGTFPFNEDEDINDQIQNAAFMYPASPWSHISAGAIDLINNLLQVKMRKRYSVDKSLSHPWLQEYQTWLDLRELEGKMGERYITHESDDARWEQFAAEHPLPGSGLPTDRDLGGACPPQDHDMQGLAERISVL
# UniProt P46020, sequence (P46020 whole entry, looked up): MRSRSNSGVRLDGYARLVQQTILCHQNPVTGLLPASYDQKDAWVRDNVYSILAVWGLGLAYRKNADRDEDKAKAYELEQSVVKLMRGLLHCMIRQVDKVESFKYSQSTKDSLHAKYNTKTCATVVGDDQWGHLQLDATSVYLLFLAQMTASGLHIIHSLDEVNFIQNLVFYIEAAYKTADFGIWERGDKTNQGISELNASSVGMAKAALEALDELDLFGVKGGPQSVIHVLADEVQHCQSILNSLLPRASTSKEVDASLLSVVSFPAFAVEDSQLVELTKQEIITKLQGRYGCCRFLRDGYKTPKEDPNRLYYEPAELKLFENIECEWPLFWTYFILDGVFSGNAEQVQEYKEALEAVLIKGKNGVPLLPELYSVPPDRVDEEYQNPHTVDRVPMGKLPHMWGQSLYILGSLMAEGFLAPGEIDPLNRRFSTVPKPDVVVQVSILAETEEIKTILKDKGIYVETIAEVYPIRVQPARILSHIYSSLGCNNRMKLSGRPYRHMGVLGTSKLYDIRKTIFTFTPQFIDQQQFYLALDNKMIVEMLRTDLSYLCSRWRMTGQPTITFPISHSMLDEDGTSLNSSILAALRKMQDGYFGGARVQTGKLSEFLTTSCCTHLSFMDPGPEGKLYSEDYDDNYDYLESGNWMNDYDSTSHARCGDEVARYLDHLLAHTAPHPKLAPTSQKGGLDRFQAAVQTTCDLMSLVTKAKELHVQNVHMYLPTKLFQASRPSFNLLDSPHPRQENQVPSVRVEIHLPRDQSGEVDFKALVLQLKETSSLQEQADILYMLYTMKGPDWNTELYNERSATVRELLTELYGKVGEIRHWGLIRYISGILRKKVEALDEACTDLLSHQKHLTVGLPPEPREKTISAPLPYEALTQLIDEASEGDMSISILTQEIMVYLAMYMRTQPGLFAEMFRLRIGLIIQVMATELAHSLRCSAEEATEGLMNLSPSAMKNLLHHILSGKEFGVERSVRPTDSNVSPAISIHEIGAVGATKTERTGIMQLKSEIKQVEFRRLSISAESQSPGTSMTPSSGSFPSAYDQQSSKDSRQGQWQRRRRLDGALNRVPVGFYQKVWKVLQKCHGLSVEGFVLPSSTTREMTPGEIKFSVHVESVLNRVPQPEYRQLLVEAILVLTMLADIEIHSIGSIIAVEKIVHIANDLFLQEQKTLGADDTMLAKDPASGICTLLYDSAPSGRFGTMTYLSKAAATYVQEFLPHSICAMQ
Target,log2 fold change (alvocidib),log2 fold change (Tubastatin A),log2 fold change [1],log2 fold change (defactinib),log2 fold change [2],log2 fold change (encorafenib),log2 fold change [3],log2 fold change (alisertib),log2 fold change [4],log2 fold change (gefitinib),log2 fold change (lapatinib),log2 fold change (pictilisib),log2 fold change (crizotinib),log2 fold change [5],log2 fold change (duvelisib),log2 fold change (gandotinib),log2 fold change (tozasertib),log2 fold change (doramapimod),log2 fold change (bafetinib),log2 fold change [6]
PHKG2 (UniProt P15735),0.107,-0.044,0.268,0.001,0.033,-0.039,0.056,-0.045,0.192,0.03,-0.07,-0.069,0.166,0,-0.008,0.061,-0.051,0.031,0.015,-0.107
PCIF1 (UniProt Q9H4Z3),0.038,0.006,-0.024,0.051,0.02,0.017,0.02,0.04,0.01,-0.051,-0.059,-0.016,-0.001,-0.239 (active),0.216,0.074,-0.003,0.017,-0.059,0.09
PDCD4 (UniProt Q53EL6),0.01,-0.033,0.017,0.002,0.019,0.019,-0.034,-0.005,0.015,-0.003,-0.026,-0.003,-0.055,-0.051,-0.022,0.009,-0.002,0.011,-0.038,0.062
PDF (UniProt Q9HBH1),0.01,-0.065,0.083,0.059,0.011,0.028,-0.293 (active),0.048,-0.181,-0.064,0.027,-0.016,-0.067,0.018,-0.076,-0.019,0.029,0.027,-0.162,0.025
PLA2G4B isoform 6 (UniProt P0C869),-0.035,0.054,-0.032,0.024,0.051,0.09,0.177,-0.009,0.073,0.115,-0.001,-0.032,-0.49,-0.015,-0.038,0.069,-0.009,0,-0.133,0.086
QKI (UniProt Q96PU8),-0.058,-0.005,0.024,0.029,-0.02,0.045,-0.206,0.069,0.009,0.021,-0.002,0.015,0.047,-0.212 (active),-0.017,0.163,-0.021,-0.043,-0.056,0.155
PRKACA (UniProt P17612),-0.118,0.008,0.034,0.177,0.082,-0.052,-0.059,0.027,0.558 (active),-0.01,-0.008,-0.012,0.022,-0.159,-0.059,0.115,-0.12,-0.113,-0.073,0.151
PPP4R2 (UniProt Q9NY27),0.021,0.013,0.018,0.015,0.014,0.025,-0.014,-0.058,-0.002,-0.01,0.057,-0.003,0.023,0.159,0.003,-0.011,-0.007,-0.022,0.021,-0.048
PIP4P2 (UniProt Q8N4L2),-0.03,0.038,-0.021,-0.009,0.062,0,-0.12,0.006,0.052,0.111,0.021,-0.019,0.021,0.053,0.027,-0.021,0.061,0.033,-0.09,-0.009
POGK (UniProt Q9P215),-0.015,-0.011,0.001,0.059,-0.02,-0.052,0.028,0.071,-0.012,-0.013,-0.055,-0.026,0.022,-0.384 (active),0.01,0.095,-0.101,0.111,-0.109,0.142
PHKA1 (UniProt P46020),0.047,-0.073,0.168,0.08,-0.029,0.004,0.065,-0.014,0.084,0.041,-0.117,-0.003,-0.001,-0.042,-0.044,0.069,0.009,0.024,0.051,-0.047
POLR2F (UniProt P61218),0.272,-0.07,0.031,0.085,0.2,-0.036,-0.02,0.065,0.003,-0.097,0.036,-0.062,-0.024,1.12 (active),-0.018,-0.166,0.156,0.025,-0.076,-0.189
PRKD2 isoform 3 (UniProt Q9BZL6),0.01,-0.145,-0.125,0.24,0.024,0.091,-0.001,-0.028,0.238,-0.165,0.087,-0.009,-0.043,-0.047,0.05,-0.15,0.019,-0.002,0.02,-0.01
PSMB9 (UniProt P28065),-0.052,0.076,0.006,0.034,0.31,-0.076,0.027,-0.04,0.139,-0.016,-0.093,0.028,-0.098,-0.033,0.01,0.013,-0.087,-0.033,-0.25,0.022
PTPN6 isoform 4 (UniProt P29350),-0.12,-0.185,0.037,-0.015,-0.008,0.028,0.261,-0.218,-0.034,0.045,-0.227,-0.058,0.02,-0.038,-0.013,-0.28,0,0.015,-0.278,0.135
PCF11 (UniProt O94913),-0.018,-0.12,0.002,0.041,0.078,0.036,-0.021,0.009,0.042,0.002,-0.017,-0.014,-0.018,0.058,0.005,-0.086,-0.004,-0.031,-0.021,-0.017
